The source of these data is PubChem BioAssay AID720517 (National Center for Advancing Translational Sciences (NCATS), 2013).

Results filed as inconclusive are left out. Active and inactive are the calls of the source. Calls follow the shape of the dose curve; as a rule, active = well fitted activation curve with a large enough effect; inconclusive = small, poorly fitted or top-dose-only effect; inactive = flat fitted curve, though single readings scatter.

The nature of the experiment: qHTS for Inhibitors of Cell Surface uPA Generation: FP59 Counterscreen for Cherry-picked Compounds. Also: 0% is about no effect. As to conditions: FP59 anthrax toxin cytotoxicity counterscreen, cells; series mostly up to 115 µM; activity (protection from FP59): at the top concentration. Background: In qHTS, concentration-response curves come from the screen itself.
Take `Cc1nc2ccc(Br)cn2c1C(=O)N/N=C\c1ccccc1Cl`: the “activity (protection from FP59)” value was -1.29% (inactive).

Turning to `Cc1cc(C)n2nc(CNS(=O)(=O)c3ccc(F)c(C)c3)nc2n1`, the “activity (protection from FP59)” value was -1.49% (inactive).

In the case of `CSc1ccc(CNCCCN(C)C)cc1`, the “activity (protection from FP59)” value was -1.44% (inactive).

On to `CC1Cc2nc(SCC(=O)N3CCCC3)n(C)c(=O)c2S1` (configuration not stated), for which the “activity (protection from FP59)” value is -1.46% (inactive).

As to `Cc1cc(C)cc(NC(=O)Cc2ccc(NC3=NC4CS(=O)(=O)CC4S3)cc2)c1` (configuration not stated), the “activity (protection from FP59)” value was -1.22% (inactive).

Take `O=C(Nc1ccc(NC(=O)c2ccco2)c(Cl)c1)c1ccccc1`: the “activity (protection from FP59)” value is -1.41% (inactive).

`O=[N+]([O-])c1cccc2c(N3CCOCC3)ccnc12`: the “activity (protection from FP59)” value was -0.897% (inactive).

Consider `CC(C(=O)Nc1nccs1)c1ccc([N+](=O)[O-])cc1` (configuration not stated), for which the “activity (protection from FP59)” value was -1.23% (inactive).

For `CN(C)C(=S)Nc1ccc(S(=O)(=O)N2CCCCC2)cc1`, the “activity (protection from FP59)” value is -1.13% (inactive).

Regarding `O=C(NC1CC1)C1CCCN(C(=O)NC2CCCCC2)C1` (configuration not stated), the “activity (protection from FP59)” value was -1.52% (inactive).

With `COc1ccc(C(=O)NCCOC(C)C)cc1OC1CCN(C(C)=O)CC1`, the “activity (protection from FP59)” value is -1.24% (inactive).

For `CC1CC(=O)Nc2ccccc2N1C(=O)Cn1cnc2ccc(Br)cc2c1=O` (configuration not stated), the “activity (protection from FP59)” value was -1.21% (inactive).

On to `CC(C)(C)OC(=O)C[C@@H]1C/C=C\C[C@@H](CC(=O)N(CCO)Cc2ccccc2)C(=O)N[C@H](Cc2c[nH]c3ccccc23)COC1=O`, for which the “activity (protection from FP59)” value is 2.68% (inactive).

For the compound `Cn1c(=O)c(=O)n(C)c2cc(S(=O)(=O)CCC(=O)Nc3ccc(F)cc3)ccc21`, the “activity (protection from FP59)” value is -1.37% (inactive).

Take `CNC(=S)N1C2CCCC1CC(NC(=O)c1ccc(F)cc1)C2` (configuration not stated): the “activity (protection from FP59)” value was -1.37% (inactive).

As to `CCN(C1CCS(=O)(=O)C1)S(=O)(=O)c1ccc2ccccc2c1` (configuration not stated), the “activity (protection from FP59)” value is -1.5% (inactive).

As for `COc1ccc(NC(=O)/C(N=Nc2cc(S(=O)(=O)Nc3ccc(OC)cc3)ccc2OC)=C(\C)O)cc1`, the “activity (protection from FP59)” value was -1.19% (inactive).
